# Results: PubChem BioAssay (NCATS)
# Records with an inconclusive call do not appear. A call without a number means that no potency is given here. Unmarked numbers belong to inactive results. Active and inactive are the calls of the source. Calls come from the whole dose curve; as a rule, active = well fitted curve in the direction sought with a large enough effect; inconclusive = small, poorly fitted or top-dose-only effect, or another doubt; inactive = no such curve, though single readings can be large; an effect the other way counts as inactive or inconclusive.
# How the values were obtained:
# HeLa = assay: Primary qHTS to identify gynecologic anti-cancer compounds using libraries of approved drugs and bioactive compounds (AID 1345084); conditions: Gynecologic cancer cell panel viability, ATPlite luminescence, 48 h; series mostly up to 57.5 µM; note: nearly all actives have a fitted effect of over 55% in size
# Outline: (§1)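 Cells, 1,000 per well, were allowed to settle for 16 h at 37 C before compound addition. Five concentrations were tested for 48 h, and viability was read by ATPlite luminescence after 15 min at room temperature.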
# Hek293T = assay: as above; conditions: Gynecologic cancer cell panel viability, ATPlite luminescence, 48 h, control line for the selectivity index; series mostly up to 57.5 µM
# Outline: as §1
# JEG-3 = assay: as above; conditions: Gynecologic cancer cell panel viability, ATPlite luminescence, 48 h; series mostly up to 57.5 µM
# Outline: as §1
# OV90 = assay: as above; conditions: Gynecologic cancer cell panel viability, ATPlite luminescence, 48 h; series mostly up to 57.5 µM
# Outline: as §1
# PA-1 = assay: as above; conditions: Gynecologic cancer cell panel viability, ATPlite luminescence, 48 h; series mostly up to 57.5 µM
# Outline: as §1
# Tov-21-G = assay: as above; conditions: Gynecologic cancer cell panel viability, ATPlite luminescence, 48 h; series mostly up to 57.5 µM
# Outline: as §1
# Tov112D = assay: as above; conditions: Gynecologic cancer cell panel viability, ATPlite luminescence, 48 h; series mostly up to 57.5 µM
# Outline: as §1
# SKOV3 = assay: as above; conditions: Gynecologic cancer cell panel viability, ATPlite luminescence, 48 h; series mostly up to 57.5 µM
# Outline: as §1
# [1] = qHTS assay to identify inhibitors of the type 1 interferon - major histocompatibility complex class I in skeletal muscle: Counter screen cell viability and HiBit confirmation (AID 1347412); conditions: iHSKM muscle cells + IFN-b, HiBiT or CellTiter-Glo, 24 h; for activity change, negative = inhibition: at 45.9 µM (top of the series); for all read-outs here: nearly all actives have a fitted effect of over 60% in size
# Outline: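 Duplicate plates, pinned identically: one read for HiBiT-tagged endogenous HLA-B luminescence, the other for ATP-content viability via CellTiter Glo. Cells were genome-engineered human myoblasts given 4 ng/ml IFN-b; compounds 12-pt, 1:3 from 46 uM final; 24 hr exposure.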
# Potency is the fitted concentration of half-maximal effect.
structure (smiles),measurement,setting,value
CCCCn1c(=O)n(Cc2ccccc2F)c(=O)c2[nH]c(Cc3ccc(NC(C)=O)cc3)nc21,Potency,HeLa,inactive
same,Potency,Hek293T,inactive
same,Potency,JEG-3,inactive
same,Potency,OV90,inactive
same,Potency,PA-1,inactive
same,Potency,Tov-21-G,inactive
same,Potency,Tov112D,inactive
Cc1cnc(CNC(=O)c2c(=O)c3ccc(N4CCCN(C)CC4)nc3n3c2sc2ccccc23)cn1,"activity change, negative = cytotoxicity",HeLa,-13.6% [at 11.6 µM]
same,"activity change, negative = cytotoxicity",Hek293T,-21% [at 11.6 µM]
same,"activity change, negative = cytotoxicity",JEG-3,-3.1% [at 11.6 µM]
same,"activity change, negative = cytotoxicity",OV90,10.5% [at 11.6 µM]
same,"activity change, negative = cytotoxicity",SKOV3,-5.43% [at 11.6 µM]
same,"activity change, negative = cytotoxicity",Tov-21-G,-27.4% [at 11.6 µM]
same,"activity change, negative = cytotoxicity",Tov112D,-20.9% [at 11.6 µM]
Cc1ccccc1C(C(=O)NC1CCCCC1)N(C(=O)CNc1ccc(C#N)cc1)c1cccc(F)c1 (stereo unspecified),Potency,HeLa,inactive
same,Potency,Hek293T,inactive
same,Potency,JEG-3,inactive
same,Potency,OV90,inactive
same,Potency,SKOV3,inactive
same,Potency,Tov-21-G,inactive
same,Potency,Tov112D,inactive
COC(=O)N1CCN(Cc2cccc(NC(=O)Nc3ccc(C)nc3)c2F)CC1,Potency,HeLa,inactive
same,Potency,Hek293T,inactive
same,Potency,JEG-3,inactive
same,Potency,OV90,inactive
same,Potency,PA-1,inactive
same,Potency,Tov-21-G,inactive
same,Potency,Tov112D,inactive
CNC(=O)c1cc(Oc2ccc(NC(=O)Nc3ccc(Cl)c(C(F)(F)F)c3)c(F)c2)ccn1,Potency,HeLa,inactive
same,Potency,Hek293T,inactive
same,Potency,PA-1,inactive
same,Potency,SKOV3,inactive
same,Potency,Tov-21-G,inactive
same,Potency,Tov112D,inactive
same,"activity change, negative = inhibition",[1]; HiBiT,-24.1%
same,"activity change, negative = inhibition",[1]; Viability,2.73%
CN1CCc2c(n(Cc3ccc(C(=O)NO)cc3)c3ccccc23)C1,Potency,Hek293T,inactive
same,Potency,JEG-3,inactive
same,Potency,OV90,inactive
same,Potency,Tov112D,inactive
Nc1ccc(-c2ccc3ncc4ccc(=O)n(-c5cccc(C(F)(F)F)c5)c4c3c2)cn1,Potency,HeLa,2.51 µM (active)
same,Potency,Hek293T,0.316 µM (active)
same,Potency,JEG-3,8.91 µM (active)
same,Potency,Tov-21-G,17.8 µM (active)
CN1CCC(COc2cnc(-c3cccc(Cn4nc(-c5cccc(C#N)c5)ccc4=O)c3)nc2)CC1,Potency,HeLa,inactive
same,Potency,Hek293T,inactive
same,Potency,OV90,inactive
same,Potency,PA-1,inactive
same,Potency,SKOV3,inactive
same,Potency,Tov-21-G,inactive
same,Potency,Tov112D,inactive
CCn1c(-c2nonc2N)nc2cncc(CNC3CCNCC3)c21,Potency,HeLa,inactive
same,Potency,JEG-3,inactive
same,Potency,PA-1,inactive
same,Potency,Tov112D,inactive
CCC(=O)N1CCN(c2ccc(-n3c(=O)ccc4cnc5ccc(-c6cnc7ccccc7c6)cc5c43)cc2C(F)(F)F)CC1,Potency,Hek293T,0.1 µM (active)
same,"activity change, negative = cytotoxicity",JEG-3,-16.3% [at 11.6 µM]
same,Potency,PA-1,0.126 µM (active)
same,Potency,Tov-21-G,0.0794 µM (active)
CCN1CCN(c2ccc(Nc3cc(N(C)C(=O)Nc4c(Cl)c(OC)cc(OC)c4Cl)ncn3)cc2)CC1,Potency,Hek293T,inactive
same,Potency,JEG-3,inactive
same,Potency,OV90,inactive
same,Potency,PA-1,inactive
same,Potency,Tov112D,inactive
Cc1cnc(Nc2cccc(CN3CCOCC3)c2)nc1Nc1cccc(S(=O)(=O)NC(C)(C)C)c1,Potency,Hek293T,inactive
same,Potency,JEG-3,inactive
same,Potency,OV90,inactive
same,Potency,SKOV3,0.794 µM (active)
same,Potency,[1]; HiBiT,7.01 µM (active)
Cn1cnc(-c2cc3nccc(Oc4ccc(NC(=S)NC(=O)Cc5ccccc5)cc4F)c3s2)c1,Potency,Hek293T,inactive
same,Potency,JEG-3,inactive
same,Potency,OV90,inactive
CN1c2ccccc2C(=O)N2CCc3c([nH]c4ccccc34)C21 (stereo unspecified),Potency,HeLa,7.94 µM (active)
same,Potency,JEG-3,3.98 µM (active)
same,Potency,PA-1,7.08 µM (active)
same,Potency,Tov-21-G,8.91 µM (active)
same,Potency,Tov112D,3.55 µM (active)
COc1cc2nccc(Oc3ccc(NC(=O)Nc4cc(C)on4)c(Cl)c3)c2cc1OC,Potency,Hek293T,inactive
same,Potency,JEG-3,inactive
Cc1cc(-c2ncc(CC(=O)Nc3ccc(-c4cnccn4)cn3)cc2C)ccn1,Potency,HeLa,inactive
same,Potency,JEG-3,inactive
same,Potency,OV90,inactive
same,Potency,SKOV3,39.8 µM (active)
same,Potency,Tov-21-G,inactive
same,Potency,Tov112D,inactive
NC1(C(=O)N[C@@H](CCO)c2ccc(Cl)cc2)CCN(c2ncnc3[nH]ccc23)CC1,Potency,HeLa,inactive
same,Potency,OV90,inactive
same,Potency,Tov-21-G,0.794 µM (active)
same,Potency,Tov112D,inactive
same,"activity change, negative = inhibition",[1]; Viability,-19.1%
Nc1ncnc2c1c(-c1cccc(OCc3ccccc3)c1)cn2C1CC(CN2CCC2)C1 (stereo unspecified),Potency,Hek293T,14.1 µM (active)
same,Potency,OV90,22.4 µM (active)
same,Potency,PA-1,14.1 µM (active)
same,Potency,Tov-21-G,35.5 µM (active)
same,Potency,[1]; HiBiT,22.2 µM (active)
Cc1ccccc1C(=O)c1ccc(Nc2ccc(Br)cc2N)cc1Cl,Potency,HeLa,inactive
same,Potency,Hek293T,inactive
same,Potency,OV90,inactive
same,Potency,SKOV3,inactive
same,Potency,Tov-21-G,inactive
same,Potency,Tov112D,inactive
CNc1nc(Nc2ccc(C(=O)N3CCOCC3)cc2OC)ncc1Cl,Potency,HeLa,inactive
same,Potency,Hek293T,inactive
same,Potency,PA-1,inactive
same,Potency,SKOV3,inactive
same,Potency,Tov-21-G,inactive
same,Potency,Tov112D,inactive
C[C@@H](N)c1ccc(C(=O)Nc2ccnc3[nH]ccc23)cc1,Potency,HeLa,17.8 µM (active)
same,Potency,JEG-3,inactive
same,Potency,OV90,inactive
same,Potency,Tov-21-G,31.6 µM (active)
same,Potency,Tov112D,25.1 µM (active)
CNC1CCC(N(Cc2cccc(-c3ccncc3)c2)C(=O)c2sc3ccccc3c2Cl)CC1 (stereo unspecified),Potency,HeLa,inactive
same,Potency,SKOV3,25.1 µM (active)
same,Potency,Tov-21-G,inactive
same,Potency,Tov112D,inactive
CC1(COc2ccc3c(c2)ncn3-c2ccc3cccc(N4CCC(N)CC4)c3n2)COC1,Potency,HeLa,20 µM (active)
same,Potency,Hek293T,20 µM (active)
same,Potency,PA-1,8.91 µM (active)
same,Potency,[1]; HiBiT,3.52 µM (active)
same,Potency,[1]; Viability,27.9 µM (active)
N#CC1(c2cccc(C(=O)Nc3cc(Oc4ccc5nc(NC(=O)C6CC6)sc5n4)ccc3F)c2Cl)CC1,Potency,HeLa,inactive
same,Potency,JEG-3,inactive
same,Potency,PA-1,10 µM (active)
same,Potency,SKOV3,20 µM (active)
same,Potency,Tov-21-G,3.98 µM (active)
same,Potency,Tov112D,5.62 µM (active)
CC(C)CNc1ccnc(NCc2csc(-c3ccccc3)n2)n1,Potency,HeLa,inactive
same,Potency,JEG-3,inactive
same,Potency,PA-1,12.6 µM (active)
same,Potency,SKOV3,11.2 µM (active)
same,"activity change, negative = inhibition",[1]; Viability,-28.7%
Cc1ccc2c(c1)c1c(n2CCc2ccc(C)nc2)CCN(C)C1,Potency,HeLa,inactive
same,Potency,JEG-3,inactive
same,Potency,OV90,inactive
COc1ccc(-c2ccc3ncc4c(c3c2)n(-c2ccc(N3CCNCC3)c(C(F)(F)F)c2)c(=O)n4C)cn1,Potency,HeLa,1.12 µM (active)
same,Potency,OV90,31.6 µM (active)
same,Potency,PA-1,0.316 µM (active)
same,Potency,Tov-21-G,35.5 µM (active)
same,Potency,Tov112D,15.8 µM (active)
same,Potency,[1]; Viability,4.43 µM (active)
COc1ccc(-c2nc3ccc(C4=NNC(=O)CC4C)cc3[nH]2)cc1 (stereo unspecified),Potency,Hek293T,inactive
same,Potency,JEG-3,inactive
same,Potency,OV90,inactive
same,Potency,SKOV3,35.5 µM (active)
COc1nccc(-c2c(-c3ccc(F)cc3)ncn2C2CCNCC2)n1,Potency,HeLa,inactive
same,Potency,Hek293T,inactive
same,Potency,JEG-3,inactive
same,Potency,SKOV3,inactive
same,Potency,Tov112D,inactive
CC[C@H](CC#N)OC(=O)N[C@@H](C)c1cccc(NC(=O)Nc2ccc(-c3cnco3)c(OC)c2)c1,Potency,Hek293T,1.78 µM (active)
same,Potency,JEG-3,inactive
same,Potency,PA-1,0.355 µM (active)
same,Potency,SKOV3,6.31 µM (active)
same,Potency,Tov-21-G,1.26 µM (active)
same,"activity change, negative = inhibition",[1]; Viability,-7.06%
